From PubChem BioAssay AID2530 (National Center for Advancing Translational Sciences (NCATS), 2010)
Records with an inconclusive call do not appear. A call without a number means that no potency is given here. Calls of active or inactive are those of the source. Calls follow the shape of the dose curve; as a rule, active = well fitted inhibition curve with a large enough effect; inconclusive = small, poorly fitted or top-dose-only effect; inactive = flat fitted curve, though single readings scatter.

Each compound was assayed against Luciferin 4-monooxygenase (Photuris pensylvanica) (UniProt Q27757) (assay: Secondary Assay for Luciferase (Kinase-Glo TM) Inhibition Counterscreen). Conditions: Kinase-Glo luciferase enzyme, luminescence; series mostly up to 58.1 µM.
Experimental: NIH Chemical Genomics Center [NCGC] Malcolm Walkinshaw, Hugh Morgan, Linda Gilmore University of Edinburgh, UK MLPCN Grant: 1 R03 MH085697-01 NCGC Assay Overview: Luciferase (Kinase-Glo, Promega Corporation) was assayed for its ability to generate light using ATP and luciferin as substrates. The ATP concentration in the assay (10 uM) was within the linear range of enzyme activity for the assay conditions used. This assay was used as an counter screen for human pyruvate kinase M2 isoform.
NCGC Assay Protocol Summary: Four uL of substrate mix (final concentration, 50 mM imidazole pH 7.2, 50 mM KCl, 7 mM MgCl2, 10 uM ATP, 0.01% Tween 20, 0.05% BSA) was dispensed into white 1536 well plates. Twenty-three nL of compound was delivered by a pin tool and 2 uL of luciferase detection mix (Kinase-Glo, Promega)) was added. Following 8-minute incubation at ambient temperature, luminescence was measured by a ViewLux (Perkin Elmer) at 5 seconds exposure/plate. Data were normalized to the controls for basal activity (DMSO only) and 100% inhibition (40 uM SIB 1757) and curve fitting was performed using Hill equation.
Potency is read from the fitted curve at half-maximal effect.

SMILES	Potency
O=C1c2ccccc2C(=O)N1c1cccc2cnccc12	inactive
O=C1c2ccccc2C(=O)N1Cc1ccccc1	inactive
COc1ccc2[nH]c3c4c(ccc3c2c1)C(=O)C=CC4=O	inactive
Cc1ccc(NS(=O)(=O)c2ccc3c(c2)n(C)c(=O)n3C)cc1C	inactive
O=C1c2ccccc2C(=O)C1c1ccnc2ccccc12	inactive
O=[N+]([O-])c1cc2oc3c(c2c(C=NCc2ccccc2)c1O)CCCC3	inactive
CC(=O)N(C1=C(Cl)C(=O)c2ccccc2C1=O)c1ccc(C(=O)O)cc1	inactive
Cc1ccsc1C(=O)Nc1nc2ccccc2[nH]1	16.3 µM (active)
Cc1ccc(NS(=O)(=O)c2ccc3c(c2)CCC(C)(C)O3)cc1C	inactive
Cc1ccc(NS(=O)(=O)c2cc3c(cc2F)NC(=O)CC3)cc1C	inactive
Cc1ccc(NS(=O)(=O)c2ccc3c(c2)CCC(=O)N3)cc1C	inactive
COc1ccc(-c2nc(-c3ccccn3)no2)cc1	2.91 µM (active)
O=C(COC(=O)CCC(=O)c1ccc(F)cc1)Nc1ccc(F)cc1F	inactive
O=C(Nc1ccc(N2CCOCC2)cc1)c1cn2ccccc2n1	6.51 µM (active)
Cc1ccc(NS(=O)(=O)c2ccc3c(c2)oc(=O)n3C)cc1C	inactive
O=C1CCc2cc(S(=O)(=O)Nc3ccc(-c4ccccc4)cc3)ccc2N1	inactive
Cc1ccc(NS(=O)(=O)c2cc3c(cc2/C=C/c2ccccc2)NC(=O)CO3)cc1C	inactive
COc1ccc(C(=O)C[n+]2ccc(N)c(C)c2C)cc1	inactive
CC(=O)N(C1=C(Cl)C(=O)c2ccccc2C1=O)C1CCCCC1	inactive
Cc1ccc(N2C(=O)c3ccccc3C2O)nc1 (stereo not given)	6.51 µM (active)

SMILES	Potency
Cc1ccc(NS(=O)(=O)c2ccc(-c3ccccc3)cc2)cc1C	inactive
CN(C)c1cccc(S(=O)(=O)N2CCN(S(=O)(=O)c3ccc4c(c3)OCCO4)CC2)c1	inactive
O=C1c2ccccc2C(=O)N1Cc1ccccn1	inactive
O=C(NC(=O)c1ccccc1)Nc1ccccn1	5.8 µM (active)
COc1cc(F)c(S(=O)(=O)N2CCCN(S(=O)(=O)c3cccc(N)c3)CC2)c(F)c1	inactive
Cc1ccc(NS(=O)(=O)c2cc3c(cc2-c2cn[nH]c2)NC(=O)CO3)cc1C	inactive
COc1ccc(N2C(=O)c3ccccc3C2=O)cc1	inactive
CC(C)(C)NC(=O)C(c1ccncc1)N(C(=O)Cn1nnc(-c2ccc(F)cc2)n1)c1ccccc1 (stereo not given)	inactive
Oc1ccc(C23CC4CC(CC(C4)C2)C3)cc1O	inactive
CN(C)c1ccc(N=Nc2nc3ccccc3n2C)cc1	9.19 µM (active)
COc1ccc2c(c1)c1ccc3c(c1n2C)C(=O)C=CC3=O	inactive
Cc1ccccc1NS(=O)(=O)c1ccc2c(c1)CCC(=O)N2	inactive
O=C1c2ccccc2C(=O)N1c1ccc2ccccc2n1	inactive
O=C1CCc2cc(S(=O)(=O)Nc3ccccn3)ccc2N1	inactive
Cc1ccc(NS(=O)(=O)c2ccc(N3CCCC3=O)cc2)cc1C	inactive
c1ccc2nc(-c3nc4ccccc4[nH]3)ccc2c1	5.8 µM (active)
CCOc1ccc(C(=O)O/N=C(\N)c2ccccn2)cc1	5.8 µM (active)
Cc1ccc(OC2=NS(=O)(=O)c3ccccc32)cc1	inactive
O=S1(=O)N=C(Oc2ccc(Cl)cc2)c2ccccc21	inactive
Cc1ccc(NS(=O)(=O)c2cc3c(cc2N(C)C)NC(=O)CC3)cc1C	inactive
